Experimental findings from PubChem BioAssay (Tox21) are described below.

Structures are written as SMILES. Values without a mark were called inactive. Activity calls are given as the source filed them. Calls come from the whole dose curve; as a rule, active = well fitted curve in the direction sought with a large enough effect in the repeat runs; inconclusive = weak or mixed curves; inactive = flat fitted curve, though single readings scatter.
% is set by controls: 0 for no effect and ±100 for the full control effect.

This assay can be described thus: qHTS assay to test for compound auto fluorescence at 590 nm (red) in HEK293 cells (AID 720679). To be noted: red autofluorescence 540/590 nm; series mostly up to 91.3 µM; fluorescence, % of fluorescent control: at the top concentration. The method, boiled down: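 Autofluorescence equivalency to Rose Bengal sodium, 540/590nm, in HEK293 cells exposed overnight to 23 nL compound per well.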
(In qHTS, concentration-response curves come from the screen itself.)
`CCN[C@@H](C)Cc1cccc(C(F)(F)F)c1`: the “fluorescence, % of fluorescent control” value was 0.109%.

Regarding `CN(C)CCc1c[nH]c2cccc(OP(=O)(O)O)c12`, the “fluorescence, % of fluorescent control” value is -0.114%.

In the case of `CCN(CC)C1CCCCC1`, the “fluorescence, % of fluorescent control” value is 0.185%. For the compound `C[C@H](N)C(=O)c1ccccc1`, the outcome was inactive.

Regarding `N[C@@H](Cc1ccc(Oc2cc(I)c(O)c(I)c2)c(I)c1)C(=O)O`, the “fluorescence, % of fluorescent control” value is -0.0354% [at 46 µM]. Turning to `Cc1ccc(-c2nc3ccc(C)cn3c2CC(=O)N(C)C)cc1`, the “fluorescence, % of fluorescent control” value was 0.127% [at 46 µM]. Same read-out and setting: the same measure for `O=[N+]([O-])CCO`: 0.125% [at 95.7 µM]; for `CCOc1cc(OP(=S)(OC)OC)nc(CC)n1`: -0.656%. As to `S=C=S`, the compound was called inactive.

As for `O=P(O)(O)c1ccccc1`, the “fluorescence, % of fluorescent control” value is -0.372%. Same read-out and setting: the same measure for `N#CC(Br)(Br)C(N)=O`: -0.351%. The same measure, in the same setting: for `COC(=O)c1ccc(CBr)cc1` the value was -0.282% [at 95.7 µM]; for `COP(=O)(OC)O/C(C)=C/C(=O)N(C)C`, 0.104%. Same read-out and setting: the same measure for `CC(C)N(Cc1ccccc1)C(=O)C(C)(C)C`: 0.191%. For `CCCC(C)(COC(N)=O)COC(N)=O`, the result was inactive. On the same count and under the same terms, the same measure for `O=C1C2CC=CCC2C(=O)N1SC(Cl)(Cl)Cl` (stereo unspecified): “inactive”. Regarding `Clc1ccc(C(Cl)(Cl)Cl)cn1`, the “fluorescence, % of fluorescent control” value is 0.176%. Still for that read-out and setting: for `O=c1[nH]oc2c1CCNC2` the value was -0.171% [at 46 µM]; for `Clc1cc2c(cc1Cl)Oc1cc(Cl)c(Cl)cc1O2`, 0.175% [at 0.37 µM]. Still for that read-out and setting: for `C#CCOC(=O)/C=C(C)/C=C/CC(C)CCCC(C)C` (stereo unspecified) the value was -0.702%; for `CN1COCN(Cc2cnc(Cl)s2)/C1=N\[N+](=O)[O-]`, -0.113%. For `ClC1=C(Cl)C2(Cl)C(CBr)CC1(Cl)C2(Cl)Cl` (stereo unspecified), the compound was called inactive. On to `C=CC=O`, for which the “fluorescence, % of fluorescent control” value was 0.59% [at 95.7 µM]. Still for that read-out and setting: the same measure for `c1cncc([C@@H]2CCCCN2)c1`: -0.125%. Still for that read-out and setting: for `COC(=O)c1ccccc1CS(=O)(=O)NC(=O)Nc1nc(OC)cc(OC)n1` the value was -0.0176%; for `COC1=CC(=O)O[C@@H](/C=C/c2ccccc2)C1`, 0.398% [at 95.7 µM]; for `CC(C)c1ccc(O)cc1`, 0.225%. `CCCCS(=O)(=O)Cl`: the “fluorescence, % of fluorescent control” value is 0.0295%. Still for that read-out and setting: for `CC(C)C(C)(N)C#N` (stereo unspecified) the value was 0.018%. As to `N#CN`, the compound was classed as inactive.

`COc1cc(CCN)cc(OC)c1OC`: the “fluorescence, % of fluorescent control” value is -0.284% [at 95.7 µM].
